# The supplement of paper PMC7724964
# T1: NR1H3 204-447 Hormone_recep (domain begin residue: 204, domain end residue: 447), Q13133
# T1 chain: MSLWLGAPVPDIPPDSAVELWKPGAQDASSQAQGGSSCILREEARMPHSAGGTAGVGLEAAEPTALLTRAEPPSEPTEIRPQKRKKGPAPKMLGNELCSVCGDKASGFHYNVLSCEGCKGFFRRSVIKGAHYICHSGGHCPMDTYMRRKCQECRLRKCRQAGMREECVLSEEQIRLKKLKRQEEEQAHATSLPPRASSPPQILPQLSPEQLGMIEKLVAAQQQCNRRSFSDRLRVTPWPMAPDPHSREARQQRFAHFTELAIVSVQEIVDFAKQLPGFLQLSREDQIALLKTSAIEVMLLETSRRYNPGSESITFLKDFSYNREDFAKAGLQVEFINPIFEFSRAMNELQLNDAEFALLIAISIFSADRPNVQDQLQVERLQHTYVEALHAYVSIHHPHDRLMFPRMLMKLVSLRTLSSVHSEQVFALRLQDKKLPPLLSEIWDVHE
# T2: NFKBIA 70-282 EF-hand_6 (domain begin residue: 70, domain end residue: 282), P25963
# T2 chain: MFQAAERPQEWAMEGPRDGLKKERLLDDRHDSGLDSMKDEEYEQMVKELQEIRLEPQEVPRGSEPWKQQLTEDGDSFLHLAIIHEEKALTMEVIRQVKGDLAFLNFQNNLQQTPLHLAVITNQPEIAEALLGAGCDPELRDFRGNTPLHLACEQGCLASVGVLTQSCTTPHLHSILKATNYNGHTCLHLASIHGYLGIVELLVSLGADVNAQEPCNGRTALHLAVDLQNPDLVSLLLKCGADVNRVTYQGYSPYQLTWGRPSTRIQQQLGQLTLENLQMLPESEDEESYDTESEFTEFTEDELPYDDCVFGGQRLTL
# T3: MDM4 26-106 SWIB (domain begin residue: 26, domain end residue: 106), O15151
# T3 chain: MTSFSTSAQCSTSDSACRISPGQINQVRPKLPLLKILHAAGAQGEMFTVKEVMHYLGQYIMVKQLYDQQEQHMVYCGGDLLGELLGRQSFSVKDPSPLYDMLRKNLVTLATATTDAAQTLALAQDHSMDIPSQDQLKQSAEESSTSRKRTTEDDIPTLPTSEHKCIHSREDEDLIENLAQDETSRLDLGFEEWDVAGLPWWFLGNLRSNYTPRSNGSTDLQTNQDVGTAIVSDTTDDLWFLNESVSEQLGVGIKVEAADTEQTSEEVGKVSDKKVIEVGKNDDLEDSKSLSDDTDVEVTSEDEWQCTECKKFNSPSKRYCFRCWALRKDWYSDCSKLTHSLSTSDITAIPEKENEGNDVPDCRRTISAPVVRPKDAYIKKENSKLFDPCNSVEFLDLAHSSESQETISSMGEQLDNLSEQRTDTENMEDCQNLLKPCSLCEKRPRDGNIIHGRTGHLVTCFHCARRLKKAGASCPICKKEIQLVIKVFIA
# T4: ZGPAT 120-268 zf-CCCH+TUDOR (domain begin residue: 120, domain end residue: 268), Q8N5A5
# T4 chain: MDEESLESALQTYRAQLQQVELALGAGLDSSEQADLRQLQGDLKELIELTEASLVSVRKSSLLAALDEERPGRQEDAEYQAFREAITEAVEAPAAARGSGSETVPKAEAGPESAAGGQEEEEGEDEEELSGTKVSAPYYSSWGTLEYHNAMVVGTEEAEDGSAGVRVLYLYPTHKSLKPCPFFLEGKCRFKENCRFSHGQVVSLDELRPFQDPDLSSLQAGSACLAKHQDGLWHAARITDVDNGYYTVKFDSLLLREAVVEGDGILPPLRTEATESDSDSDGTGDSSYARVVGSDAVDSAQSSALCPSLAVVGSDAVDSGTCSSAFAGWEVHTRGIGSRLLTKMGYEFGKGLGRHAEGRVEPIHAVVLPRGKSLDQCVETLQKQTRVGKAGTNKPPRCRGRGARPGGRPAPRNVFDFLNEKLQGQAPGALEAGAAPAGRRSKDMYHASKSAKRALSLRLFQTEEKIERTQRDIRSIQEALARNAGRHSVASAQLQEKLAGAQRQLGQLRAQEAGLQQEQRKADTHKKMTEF
# T5: NR1H2 203-460 Hormone_recep (domain begin residue: 203, domain end residue: 460), P55055
# T5 chain: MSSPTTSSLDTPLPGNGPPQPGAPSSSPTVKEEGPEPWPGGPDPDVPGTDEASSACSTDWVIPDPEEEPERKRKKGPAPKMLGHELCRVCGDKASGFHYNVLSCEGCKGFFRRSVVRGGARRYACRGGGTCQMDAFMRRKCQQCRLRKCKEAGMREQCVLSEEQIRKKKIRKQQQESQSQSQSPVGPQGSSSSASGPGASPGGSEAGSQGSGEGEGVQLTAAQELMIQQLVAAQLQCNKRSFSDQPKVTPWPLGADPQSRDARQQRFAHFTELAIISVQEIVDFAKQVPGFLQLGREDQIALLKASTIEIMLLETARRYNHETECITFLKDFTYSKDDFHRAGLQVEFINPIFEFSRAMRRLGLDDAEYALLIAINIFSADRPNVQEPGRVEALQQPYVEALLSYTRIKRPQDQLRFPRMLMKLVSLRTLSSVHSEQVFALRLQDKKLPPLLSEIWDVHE
# T6: NR1D2 386-579 Hormone_recep (domain begin residue: 386, domain end residue: 579), Q14995
# T6 chain: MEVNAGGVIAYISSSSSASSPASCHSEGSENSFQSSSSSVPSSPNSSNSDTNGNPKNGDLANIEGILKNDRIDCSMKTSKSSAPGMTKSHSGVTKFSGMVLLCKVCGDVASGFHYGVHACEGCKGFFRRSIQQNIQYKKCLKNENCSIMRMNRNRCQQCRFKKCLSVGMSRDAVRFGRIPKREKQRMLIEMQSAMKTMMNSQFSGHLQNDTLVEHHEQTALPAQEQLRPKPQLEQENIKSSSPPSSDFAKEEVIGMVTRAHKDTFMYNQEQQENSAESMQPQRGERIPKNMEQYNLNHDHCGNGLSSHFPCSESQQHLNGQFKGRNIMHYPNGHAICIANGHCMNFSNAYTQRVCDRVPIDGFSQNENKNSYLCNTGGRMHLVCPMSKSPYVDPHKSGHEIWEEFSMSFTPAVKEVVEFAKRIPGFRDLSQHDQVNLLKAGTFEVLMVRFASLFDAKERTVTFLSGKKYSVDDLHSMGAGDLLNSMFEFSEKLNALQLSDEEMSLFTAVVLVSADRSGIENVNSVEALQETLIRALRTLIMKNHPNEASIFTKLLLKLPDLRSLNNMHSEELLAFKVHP
# T7: MYL6 4-151 EF-hand_6 (domain begin residue: 4, domain end residue: 151), P60660
# T7 chain: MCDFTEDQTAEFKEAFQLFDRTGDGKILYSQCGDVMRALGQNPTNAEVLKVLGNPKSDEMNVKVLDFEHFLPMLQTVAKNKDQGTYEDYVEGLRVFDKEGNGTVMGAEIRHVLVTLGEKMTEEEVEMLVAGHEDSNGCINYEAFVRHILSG
# B1: unnamed (peptide)
# chain: TSYDPWVMEGMTQVVA
# B2: unnamed (peptide)
# chain: QDEDVWWAWMMGLGME
# B3: unnamed (peptide)
# chain: YSIWMMEPPKVAPKAE
# B4: unnamed (peptide)
# chain: EWFTDHNGADVWLELP
# B5: unnamed (peptide)
# chain: MYRAPDAYDDHQVYVS
# B6: unnamed (peptide)
# chain: FVEMWNDMMFEDWDLV
# B7: unnamed (peptide)
# chain: DPMSDLFMHNPFVQEP
# B8: unnamed (peptide)
# chain: VWYRFEPAPMPKPHGQ
# B9: unnamed (peptide)
# chain: KDFSMWWVELKEVEVS
# B10: unnamed (peptide)
# chain: ESLWIIPSNAYWEQVM
# B11: unnamed (peptide)
# chain: PHGITDVWAQWFVEML
# B12: unnamed (peptide)
# chain: QHSAMSAVWHFGPMWY
# B13: unnamed (peptide)
# chain: DYMAIWDHIPLKDAGF
# B14: unnamed (peptide)
# chain: YFEMLEDDGVWTAPNW
# B15: unnamed (peptide)
# chain: WQDAWMQAMEQIYPPL
# B16: unnamed (peptide)
# chain: WYMESLWQPDMMLPKF
# B17: unnamed (peptide)
# chain: MPLFMDLWQDMMPTNY
# B18: unnamed (peptide)
# chain: KMELSFWEFWQVLQHE
# B19: unnamed (peptide)
# chain: VDPDWWDWMMSQLDTN
# B20: unnamed (peptide)
# chain: DREQSGWFILRAPVYQ
# B21: unnamed (peptide)
# chain: IEFMDYWDSLDWMQKV
# B22: unnamed (peptide)
# chain: TMMPIWSEGQWWWGHI
# B23: unnamed (peptide)
# chain: AVFSQLWEAMPAVDWT
# B24: unnamed (peptide)
# chain: PMWDSVWDHLLTEPPE
# B25: unnamed (peptide)
# chain: AFWTHWQKLIPPEFQA
# B26: unnamed (peptide)
# chain: QPLPPPPPPSSIPAPA
# B27: unnamed (peptide)
# chain: GEDPPPYSPLTSPDSG
# B28: unnamed (peptide)
# chain: VEHEFLWHWGQIDFMM
# Tests used:
# Assay in all cases: phage ELISA signal ratio (GST-PRM binding over GST background); higher = stronger binding of peptide-phage to the PRM
# [1] = molecular target: MSH6 89-203 PWWP (domain begin residue: 89, domain end residue: 203), P52701
# Method in brief: (§1)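 Five rounds of selection were carried out against human peptide recognition domains fused to the C-terminus of glutathione S-transferase (GST) and expressed in 96-well plates. The M13 phage library presented randomized hexadecapeptides, cysteine-free and glycine-flanked, on the gene-8 major coat protein. For each value, the phage ELISA signal on the GST-domain fusion was divided by the signal on GST alone.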
# [2] = molecular target: SETD1A 2-220 RRM_1 (domain begin residue: 2, domain end residue: 220), O15047
# Method in brief: as §1
# [3] = molecular target: T1, NR1H3 204-447 Hormone_recep (domain …
# Method in brief: as §1
# [4] = molecular target: MAD2L1 2-205 HORMA (domain begin residue: 2, domain end residue: 205), Q13257
# Method in brief: as §1
# [5] = molecular target: T2, NFKBIA 70-282 EF-hand_6 (domain begin …
# Method in brief: as §1
# [6] = molecular target: T3, MDM4 26-106 SWIB (domain begin residue: …
# Method in brief: as §1
# [7] = molecular target: T4, ZGPAT 120-268 zf-CCCH+TUDOR (domain …
# Method in brief: as §1
# [8] = molecular target: T5, NR1H2 203-460 Hormone_recep (domain …
# Method in brief: as §1
# [9] = molecular target: T6, NR1D2 386-579 Hormone_recep (domain …
# Method in brief: as §1
# [10] = molecular target: T7, MYL6 4-151 EF-hand_6 (domain begin …
# Method in brief: as §1
# Chain of MAD2L1 2-205 HORMA (domain begin residue: 2, domain end residue: 205), Q13257 (Q13257 whole entry): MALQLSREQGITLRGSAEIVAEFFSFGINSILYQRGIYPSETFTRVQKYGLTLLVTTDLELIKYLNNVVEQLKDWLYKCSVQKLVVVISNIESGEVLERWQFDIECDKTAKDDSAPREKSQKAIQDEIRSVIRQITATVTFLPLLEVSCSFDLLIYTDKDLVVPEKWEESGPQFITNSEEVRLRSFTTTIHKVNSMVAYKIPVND
# Chain of MSH6 89-203 PWWP (domain begin residue: 89, domain end residue: 203), P52701 (P52701 whole entry, the tested form may be a part): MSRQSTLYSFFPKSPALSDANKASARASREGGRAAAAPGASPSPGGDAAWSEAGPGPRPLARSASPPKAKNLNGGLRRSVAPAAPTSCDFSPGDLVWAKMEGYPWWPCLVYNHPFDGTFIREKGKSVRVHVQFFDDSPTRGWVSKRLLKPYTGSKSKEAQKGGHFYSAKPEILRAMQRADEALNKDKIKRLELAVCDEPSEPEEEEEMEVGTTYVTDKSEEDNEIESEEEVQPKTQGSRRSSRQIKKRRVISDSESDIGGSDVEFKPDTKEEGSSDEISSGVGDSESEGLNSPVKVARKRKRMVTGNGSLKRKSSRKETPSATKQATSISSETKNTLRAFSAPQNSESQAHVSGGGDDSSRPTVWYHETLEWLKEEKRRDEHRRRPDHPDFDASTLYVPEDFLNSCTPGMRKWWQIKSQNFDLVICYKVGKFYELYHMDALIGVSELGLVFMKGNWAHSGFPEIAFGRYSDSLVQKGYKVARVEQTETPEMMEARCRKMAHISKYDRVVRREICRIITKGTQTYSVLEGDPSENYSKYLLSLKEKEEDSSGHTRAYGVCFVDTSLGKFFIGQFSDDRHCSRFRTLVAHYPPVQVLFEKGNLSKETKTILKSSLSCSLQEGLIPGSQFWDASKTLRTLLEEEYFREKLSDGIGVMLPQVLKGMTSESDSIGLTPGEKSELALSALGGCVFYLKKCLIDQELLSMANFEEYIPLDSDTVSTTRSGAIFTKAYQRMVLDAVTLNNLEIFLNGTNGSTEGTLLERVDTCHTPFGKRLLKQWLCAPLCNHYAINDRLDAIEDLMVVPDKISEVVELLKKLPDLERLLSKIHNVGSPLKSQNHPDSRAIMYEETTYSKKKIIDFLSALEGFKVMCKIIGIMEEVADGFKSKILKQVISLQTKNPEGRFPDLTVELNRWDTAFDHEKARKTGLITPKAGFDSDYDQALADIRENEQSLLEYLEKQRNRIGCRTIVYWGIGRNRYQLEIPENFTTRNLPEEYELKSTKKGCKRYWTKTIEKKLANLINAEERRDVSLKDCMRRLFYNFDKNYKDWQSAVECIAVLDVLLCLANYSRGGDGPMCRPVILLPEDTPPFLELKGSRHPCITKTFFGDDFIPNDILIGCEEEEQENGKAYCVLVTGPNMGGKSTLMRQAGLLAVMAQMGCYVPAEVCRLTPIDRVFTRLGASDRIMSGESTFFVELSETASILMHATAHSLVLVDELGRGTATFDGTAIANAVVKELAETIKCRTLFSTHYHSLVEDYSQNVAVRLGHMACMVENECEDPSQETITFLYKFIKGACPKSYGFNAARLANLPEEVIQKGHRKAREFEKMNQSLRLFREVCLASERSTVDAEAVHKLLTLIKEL
# Chain of SETD1A 2-220 RRM_1 (domain begin residue: 2, domain end residue: 220), O15047 (O15047 whole entry): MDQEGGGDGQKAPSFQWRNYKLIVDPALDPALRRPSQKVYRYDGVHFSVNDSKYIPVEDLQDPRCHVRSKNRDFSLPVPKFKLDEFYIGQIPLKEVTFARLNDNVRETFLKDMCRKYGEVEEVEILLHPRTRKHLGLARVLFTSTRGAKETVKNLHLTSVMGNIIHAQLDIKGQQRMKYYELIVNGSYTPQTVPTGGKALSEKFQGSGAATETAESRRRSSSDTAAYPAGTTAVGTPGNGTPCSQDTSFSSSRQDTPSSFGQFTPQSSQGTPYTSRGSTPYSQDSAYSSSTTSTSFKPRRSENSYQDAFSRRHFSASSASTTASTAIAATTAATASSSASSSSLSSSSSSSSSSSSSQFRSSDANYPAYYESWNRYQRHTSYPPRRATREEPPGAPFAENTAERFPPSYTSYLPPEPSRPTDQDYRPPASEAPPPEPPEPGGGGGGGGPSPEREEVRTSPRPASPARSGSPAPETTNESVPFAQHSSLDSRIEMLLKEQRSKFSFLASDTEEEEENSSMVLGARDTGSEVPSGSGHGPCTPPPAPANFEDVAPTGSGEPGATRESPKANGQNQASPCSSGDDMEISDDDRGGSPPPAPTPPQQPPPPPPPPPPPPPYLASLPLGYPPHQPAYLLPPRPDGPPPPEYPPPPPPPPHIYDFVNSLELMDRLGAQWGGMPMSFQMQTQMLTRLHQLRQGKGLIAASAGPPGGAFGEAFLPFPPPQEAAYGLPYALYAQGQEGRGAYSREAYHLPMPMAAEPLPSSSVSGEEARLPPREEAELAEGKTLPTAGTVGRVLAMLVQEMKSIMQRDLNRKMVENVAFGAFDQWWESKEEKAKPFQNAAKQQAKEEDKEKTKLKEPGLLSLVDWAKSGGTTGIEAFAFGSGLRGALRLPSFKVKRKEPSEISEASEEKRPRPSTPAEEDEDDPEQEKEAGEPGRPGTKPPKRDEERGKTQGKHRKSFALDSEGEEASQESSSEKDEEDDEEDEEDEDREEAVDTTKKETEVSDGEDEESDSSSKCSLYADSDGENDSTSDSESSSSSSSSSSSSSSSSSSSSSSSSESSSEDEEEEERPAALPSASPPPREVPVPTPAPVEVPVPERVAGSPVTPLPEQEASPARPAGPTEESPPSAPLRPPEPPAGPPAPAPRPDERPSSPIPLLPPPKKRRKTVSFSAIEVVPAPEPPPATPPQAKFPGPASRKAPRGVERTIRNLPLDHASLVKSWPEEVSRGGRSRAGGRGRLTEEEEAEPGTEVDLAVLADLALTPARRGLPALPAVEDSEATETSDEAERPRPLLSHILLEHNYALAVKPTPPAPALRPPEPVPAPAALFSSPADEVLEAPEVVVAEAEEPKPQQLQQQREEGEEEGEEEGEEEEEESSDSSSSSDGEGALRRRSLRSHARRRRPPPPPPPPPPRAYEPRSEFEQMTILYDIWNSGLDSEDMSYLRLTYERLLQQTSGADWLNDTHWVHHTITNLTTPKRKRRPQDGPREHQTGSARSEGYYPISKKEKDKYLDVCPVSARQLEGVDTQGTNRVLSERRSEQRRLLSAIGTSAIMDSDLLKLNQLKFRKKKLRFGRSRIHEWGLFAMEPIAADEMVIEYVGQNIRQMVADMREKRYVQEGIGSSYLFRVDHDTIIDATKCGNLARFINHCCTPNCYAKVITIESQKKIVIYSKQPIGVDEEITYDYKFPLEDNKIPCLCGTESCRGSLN
binder,measurement,setting,value
B1,phage ELISA signal ratio,[1],6.43
same,phage ELISA signal ratio,[2],7.68
B2,phage ELISA signal ratio,[3],8.99
B3,phage ELISA signal ratio,[4],15
B4,phage ELISA signal ratio,[5],4.99
B5,phage ELISA signal ratio,[5],7.46
B6,phage ELISA signal ratio,[6],26.4
B7,phage ELISA signal ratio,[1],7.54
same,phage ELISA signal ratio,[7],8.79
B8,phage ELISA signal ratio,[4],20.4
B9,phage ELISA signal ratio,[6],17.4
B10,phage ELISA signal ratio,[8],17.3
B11,phage ELISA signal ratio,[9],5.27
B12,phage ELISA signal ratio,[4],15
B13,phage ELISA signal ratio,[1],6.88
B14,phage ELISA signal ratio,[5],4.27
B15,phage ELISA signal ratio,[9],6.57
B16,phage ELISA signal ratio,[1],2.63
B17,phage ELISA signal ratio,[6],17.9
B18,phage ELISA signal ratio,[6],18
B19,phage ELISA signal ratio,[3],6.41
B20,phage ELISA signal ratio,[4],18.9
B21,phage ELISA signal ratio,[6],14.7
B22,phage ELISA signal ratio,[10],3.17
B23,phage ELISA signal ratio,[6],14.9
B24,phage ELISA signal ratio,[1],5.84
B25,phage ELISA signal ratio,[6],26.1
B26,phage ELISA signal ratio,[5],5.2
B27,phage ELISA signal ratio,[5],4.18
B28,phage ELISA signal ratio,[6],16
